Laboratory results reported in PubChem BioAssay AID1458 (National Center for Advancing Translational Sciences (NCATS), 2008).
Among all 210,000 compounds or so, about 5,900 (2.8%) were called active. Where a call stands in place of a potency, no number is given. Another 5% or so got no clear call; they are omitted. The sample holds actives, similar compounds and a random draw of the others, so the mix is not that of the screen. Calls come from the whole dose curve; as a rule, active = well fitted activation curve with a large enough effect; inconclusive = small, poorly fitted or top-dose-only effect; inactive = no such curve, though single readings can be large or run the other way.

assay: qHTS Assay for Enhancers of SMN2 Splice Variant Expression; details: HEK293 SMN2-luciferase splicing reporter, luminescence, 30-36 h; series mostly up to 46.1 µM; note: nearly all actives have a fitted effect of over 55% in size
How it was run: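 HEK293 cells carry an SMN2 minigene-luciferase reporter in which exon 7 inclusion puts luciferase in frame. Cells were seeded at 2000 cells/well, attached for 10-12 hours, then exposed to compounds for 30-36 hours at 37C before ONE-Glo luminescence.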
Potency is the fitted concentration of half-maximal effect.

SMILES	Potency
Brc1ccc(C2CC(c3ccccc3)=Nc3ccccc3N2)cc1 (stereo unspecified)	11.2 µM (active)
Cc1ccc(Nc2nnc(SCC(=O)c3cc4ccccc4o3)s2)cc1C	12.6 µM (active)
CCOC(=O)c1cc2c(=O)n3ccccc3nc2n(CCCOC)c1=NC(=O)C(C)(C)Oc1ccc(Cl)cc1	inactive
CC(=O)Nc1ccc(NC(=O)CSc2nnc3c4cc(Br)ccc4n(C)c3n2)cc1	inactive
CCc1cc2c(cc(C(=O)OC)n2Cc2nc(-c3ccc(C)cc3)oc2C)s1	inactive
Cn1ncc(Br)c1C(=O)NCc1cccs1	inactive
Cc1ccc2nc(CNC(=O)c3ccccc3)[nH]c2c1	11.2 µM (active)
Cc1ccc(C(=O)NC2CCN(C(=O)N3CCOCC3)CC2)cc1	inactive
COC(=O)CSc1nc(C)c2ccc(OC)cc2n1	inactive
CCOc1ccc2cc(C#N)c(SCC(=O)OC)nc2c1	11.2 µM (active)
CCCOc1ccc(CNC(=O)C2CCN(c3nn4c(=O)cc(C)nc4s3)CC2)cc1	inactive
Cn1c(COc2ccccc2C(C)(C)C)nc2ccccc21	inactive
Cc1ccc(Cl)cc1NC(=O)C1CCCN(c2cnccn2)C1 (stereo unspecified)	inactive
Cc1cccc(C(=O)O)c1	inactive
CCc1ccc2oc(-c3ccc(N)cc3)nc2c1	1 µM (active)
O=C(OC1CCOC1=O)c1ccc(-c2nc3ccccc3s2)s1 (stereo unspecified)	12.6 µM (active)

SMILES	Potency
Cc1ccc(-c2csc(NNC(=O)c3ccccc3)n2)cc1	inactive
O=C(c1cccc(C(=O)N2CCc3ccccc32)n1)N1CCc2ccccc21	inactive
O=c1ccn([C@@H]2O[C@H](COP(=O)(O)OP(=O)(O)OP(=O)(O)O)[C@@H](O)[C@H]2O)c(=O)[nH]1	inactive
COC(=O)c1ccccc1NC(=O)c1ccc2c(=O)n3c(nc2c1)CCCCC3	inactive
Cc1ccnc(Nc2nc3ccccc3s2)n1	3.55 µM (active)
CCOC(=O)c1ccc(N2C(=O)c3n[nH]c(-c4ccco4)c3C2c2ccc(O)cc2)cc1 (stereo unspecified)	inactive
COc1ccccc1N=Cc1c(O)c2ccccc2oc1=O	inactive
COc1cc(/C=C2/C(=O)ON=C2C)ccc1OCc1cccc(F)c1	12.6 µM (active)
O=C(Nc1ccc(S(=O)(=O)N2CCCCC2)cc1)c1cnccn1	inactive
CCC1CCCCN1C(=O)Cn1c(=O)n(CCCCCC(=O)NCc2ccccc2)c(=O)c2sccc21 (stereo unspecified)	inactive
Cc1cc(NS(=O)(=O)c2ccc(NC(=O)c3ccccc3C)cc2)nc(C)n1	inactive
Cc1ccc(Cn2ccc(NC(=O)c3cc(C(C)C)on3)n2)cc1	inactive
COc1ccc(-c2csc(-c3c(N)c(C(=O)c4ccc(OC)c(OC)c4)n4ccccc34)n2)cc1	inactive
CCCCOc1ccc(C(=O)Nc2cccc(-c3nc4ccccc4o3)c2C)cc1	inactive
Nc1ccc(S(=O)(=O)Nc2nccc(/C=C/c3ccc(Br)s3)n2)cc1	inactive
